Screening results: PubChem BioAssay, National Center for Advancing Translational Sciences (NCATS)
WRN inhibitor: qHTS for Inhibitors of WRN Helicase. WRN helicase unwinding, fluorescent forked duplex, kinetic. Potency, µM (doses to about 114 µM), inactives show at the highest dose activity change, negative = inhibition, usual class: inhibitors. 0.46% of 360,000 active. AID 651768, 2012; further: potency means the concentration at half of the fitted maximal effect; on the % scale 0 is the no-effect control and ±100 the full control effect; nearly all actives have a fitted effect of over 55% in size
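Primary qHTS, 1536-well format. 20 nM WRN + compound, 15 min RT; start with 100 nM forked fluorophore/quencher duplex, 2 mM ATP (final); kinetic read ex 525/em 598 nm.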
FEN1 inh: qHTS Assay for the Inhibitors of Human Flap endonuclease 1 (FEN1) | P39748 | Recombinant FEN1 flap cleavage, fluorescence, 15 min | Potency, µM (doses to about 114 µM), without a hit: at the highest dose activity change, negative = inhibition, most hits filed as inhibitors | 0.35% of 390,000 active | AID 588795, 2011; further: potency means the concentration at half of the fitted maximal effect; on the % scale 0 is the no-effect control and ±100 the full control effect; nearly all actives have a fitted effect of over 65% in size
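Concentration–response screening of FEN1 (10 nM): 15 min compound preincubation at room temperature, reaction started with 50 nM substrate and read at 0 and 15 min. Corrected, normalized data were fitted by a four-parameter Hill equation.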
POLI inh: qHTS for Inhibitors of Polymerase Iota | Potency, µM (highest dose often 115 µM), inactives show at the top dose activity, negative = inhibition, usual class: inhibitors | DNA polymerase iota (Homo sapiens), Q9UNA4 | Pol iota fluorescent replication assay, 10 min | 1% of 390,000 active | AID 588590, 2011; further: potency means the concentration at half of the fitted maximal effect
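Fluorescent replication assay read twice, at 0 min and 10 min after adding 50 nM (final) substrate. Enzyme (10 nM) and compounds were first incubated 15 min at room temperature; enzyme-free buffer wells were negative controls.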
Pol eta inh-1: qHTS for Inhibitors of Polymerase Eta; recombinant Pol eta, fluorescent DNA replication assay; 1.2% of 390,000 active; AID 588591, 2011; DNA polymerase eta (Homo sapiens), Q9Y253; Potency, µM (titrated, usually from 114 µM), inactives show at the highest dose activity change, negative = inhibition, most hits filed as inhibitors; further: potency means the concentration at half of the fitted maximal effect; on the % scale 0 is the no-effect control and ±100 the full control effect
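Pol eta (10 nM) was preincubated with compounds for 15 min at room temperature, after which fluorescent replication substrate (50 nM final) was added to start the reaction. Fluorescence was read kinetically at 0 and 10 min.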
POLB inh: qHTS Assay for Inhibitors of DNA Polymerase Beta; Potency, µM (doses to about 114 µM), for inactives: at the top dose activity change, negative = inhibition, hits mostly inhibitors; Pol beta primer extension/strand displacement, fluorescence kinetic; AID 485314, 2010; P06746; 1.3% of 340,000 active; further: potency means the concentration at half of the fitted maximal effect; on the % scale 0 is the no-effect control and ±100 the full control effect
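Kinetic readout of DNA synthesis with strand displacement by Pol beta. Compound and 10 nM enzyme sit 15 min at room temperature; 50 nM substrate starts the reaction, read immediately and at 10 min.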
POLK inh: qHTS for Inhibitors of Polymerase Kappa; DNA polymerase kappa (Homo sapiens), Q9UBT6; purified Pol kappa, fluorescent DNA synthesis assay, 10 min; Potency, µM (top dose mostly 107 µM), without a hit: top-dose activity, negative = inhibition, usual class: inhibitors; 0.53% of 400,000 active; AID 588579, 2011; further: potency means the concentration at half of the fitted maximal effect; on the % scale 0 is the no-effect control and ±100 the full control effect
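Fluorescent qHTS in 1536-well format: enzyme (10 nM) and compound sat 15 min at room temperature before 50 nM substrate (final) was added. Signal taken at 0 and 10 min; no-enzyme buffer wells were negative controls.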
GALK confirm: Confirmation Assay for Inhibitors of Human Galactokinase (GALK). 70% of 150 active. shares compounds with Pol eta inh-1. Potency, µM (highest dose often 115 µM), inactives show top-dose activity, negative = inhibition, hits mostly inhibitors. purified GALK, Kinase-Glo ATP depletion luminescence
Redox cycling: Confirmatory Assay for Inhibitors of Human Galactokinase (GALK): Phenol-HRP redox assay counterscreen; shares compounds with Pol eta inh-1; Phenol red-HRP H2O2 redox cycling, absorbance 600 nm; Potency, µM (highest dose often 115 µM), for the others: at the highest dose activity change, negative = H2O2 signal, most hits filed as inhibitors; 40% of 150 active
HEK293 viability: Secondary Assay for Inhibitors of Human Galactokinase (GALK): HEK-293 Cell Viability Assay. Potency, µM (highest dose often 46.1 µM), for inactives: at the top dose activity change, negative = cytotoxicity, most hits filed as inhibitors. 10% of 170 active. shares compounds with Pol eta inh-1. HEK-293 viability, ATP luminescence (CellTiter-Glo), 24/48 h; further: potency means the concentration at half of the fitted maximal effect; on the % scale 0 is the no-effect control and ±100 the full control effect
Pol eta inh-2: qHTS for Inhibitors of Polymerase Eta: Confirmatory Assay for Cherry-picked Compounds | shares compounds with Pol eta inh-1 | Pol eta primer extension, TAMRA/BHQ fluorescence, 10 min | Potency, µM, actives largely listed as inhibitors | 64% of 2,600 active; further: potency means the concentration at half of the fitted maximal effect
* = called active by the depositor; ? = inconclusive; . = not tested or not shown; [ ] = dose if it differs, or a comment. Hits are enriched below; roughly 2.4% of the tested compounds scored in any of these assays. The call rests on the fitted dose curve; in most records, active means well fitted curve in the direction sought with a large enough effect; inconclusive means small, poorly fitted or top-dose-only effect, or another doubt; inactive means no such curve, though single readings can be large; an effect the other way counts as inactive or inconclusive.

SMILES | WRN inhibitor | FEN1 inh | POLI inh | Pol eta inh-1 | POLB inh | POLK inh | Pol eta inh-2 | others
O=C(O)c1cccc(N2C(=O)C=CC2=O)c1 | -25%[11.6 µM] | . | . | 20µM* | . | . | 54*
Cc1cc(C)c2nc3s/c(=C/c4ccccc4)c(=O)n3c2c1 | . | . | . | . | -1% | . | .
CN(CC(=O)Nc1ccc(F)cc1)C(=O)CCc1nc2ccccc2c(=O)[nH]1 | -6% | -3% | 15% | -13% | . | -4% | .
Cc1ccc(F)c(NC(=O)/C(C#N)=C(\O)c2ccc(C(C)(C)C)cc2)c1 | -2%[11.6 µM] | ? | ? | 79µM* | 89µM* | -7% | . | GALK confirm=33µM*;Redox cycling=-20%;HEK293 viability=4%
N=C1/C(=C/c2cccs2)C(=O)N=C2SN=C(SCc3ccccc3)N12 | ? | ? | ? | 25µM* | ? | -4% | . | GALK confirm=42µM*;Redox cycling=1%;HEK293 viability=-7%
Cc1cc(C)nc(NS(=O)(=O)c2ccc(NC(=O)c3nn(-c4ccccc4)ccc3=O)cc2)n1 | -8% | 22% | 19% | -14% | 2% | -1% | .
COc1cc2nc(C#N)nc(N)c2cc1OC | . | 3% | ? | . | . | ? | .
CC(=O)c1sc2nc(CSc3nncn3C)[nH]c(=O)c2c1C | -23% | -6% | ? | -7% | -27% | -19% | .
Cc1nn(CC(=O)NC2C(=O)N3C(C(=O)O)=C(CSc4nnnn4C)CSC23)cc1Br (stereo not drawn) | -7%[11.6 µM] | 9% | -26% | ? | 32µM* | -19% | 76*
Cc1ccc(C(=O)O)cc1-n1c(C)cc(C=O)c1C | -28% | -15% | 28µM* | 20µM* | 18µM* | ? | 60*
CC1(C)CC(=O)C(C(C2=C(O)CC(C)(C)CC2=O)c2cccc(O)c2)C(=O)C1 (stereo not drawn) | 5% | -6% | -16% | 2% | -10% | -14% | .
Cc1ccc2nc(-c3ccc(O)c(O)c3)cn2c1 | -5%[11.6 µM] | -29% | 50µM* | 22µM* | 4µM* | ? | ?
CC(C)CSC1=NSC2=NC(=O)/C(=C\c3coc4ccccc4c3=O)C(=N)N12 | ? | ? | ? | 18µM* | 45µM* | -30% | 76*
CCN(CC)c1ccc(C(=O)NNC(=O)CCNC(=O)c2ccccc2)cc1 | 3% | -2% | 11% | -11% | . | -2% | .
